# PubChem BioAssay AID1347142 (National Center for Advancing Translational Sciences (NCATS), 2019)
# Records with an inconclusive call do not appear. Entries that show only a call come without a potency. Activity calls are given as the source filed them. Calls come from the whole dose curve; as a rule, active = well fitted inhibition curve with a large enough effect; inconclusive = small, poorly fitted or top-dose-only effect; inactive = no such curve, though single readings can be large or run the other way.
# Biological target: N-terminal Xaa-Pro-Lys N-methyltransferase 1 (Homo sapiens) (UniProt Q9BV86)
# Test: qHTS Assay for Inhibitors of N-terminal methyltransferase 1 (NTMT1): ThioGlo3 Assay Confirmatory Screen, Round 1.
# Conditions: NTMT1 SAHH-coupled ThioGlo3 fluorescence, 30 min; series mostly up to 56.8 µM
# Outline: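 Human NTMT1 at 125 nM was preincubated 1 min at room temperature with compounds at various concentrations or 1 uM RCC1-6 control. Substrate mix (100 uM SAM, 10 uM SAHH, 15 uM ThioGlo3) was added, and fluorescence (Ex 340/Em 450 nm) was read at start and after 30 min, normalized to background.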
# Note: nearly all actives have a fitted effect of over 80% in size.
# Potency is the fitted concentration of half-maximal effect.
# Chain of N-terminal Xaa-Pro-Lys N-methyltransferase 1 (Homo sapiens) (Q9BV86 whole entry, looked up): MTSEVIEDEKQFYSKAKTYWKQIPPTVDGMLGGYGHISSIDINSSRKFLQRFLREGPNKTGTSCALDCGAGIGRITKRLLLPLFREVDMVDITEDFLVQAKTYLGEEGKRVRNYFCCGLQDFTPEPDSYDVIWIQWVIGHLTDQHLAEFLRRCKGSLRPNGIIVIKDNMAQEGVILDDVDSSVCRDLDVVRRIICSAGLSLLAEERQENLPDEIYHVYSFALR
row,SMILES,Potency
1,OC[C@@H]1O[C@@H](n2cnc3c(N[C@H]4CCC[C@@H]4O)ncnc32)[C@H](O)[C@H]1O,inactive
2,COc1cc2c(NC3CCN(C)CC3)nc(N3CCCN(C)CC3)nc2cc1OCCCN(C)C,27.1 µM (active)
3,Nc1ncnc2c1ncn2[C@@H]1O[C@H](CO)[C@@H](O)[C@@H]1O,inactive
4,OC[C@H]1O[C@@H](n2cnc3cncnc32)[C@H](O)[C@@H]1O,2.41 µM (active)
5,Cn1cnc2c(ncn2[C@@H]2O[C@H](CO)[C@@H](O)[C@H]2O)c1=N,inactive
6,C=CCNc1nc(NC2CCN(C)CC2)c2cc(OC)c(OC)cc2n1,27.1 µM (active)
7,Nc1ncnc2c1ncn2[C@@H]1O[C@H](COP(=O)(O)O)[C@@H](O)[C@H]1O,inactive
8,C[C@@H](Cc1ccccc1)Nc1ncnc2c1ncn2[C@@H]1O[C@H](CO)[C@@H](O)[C@H]1O,inactive
9,COc1cc2nc(N3CCCN(C)CC3)nc(NC3CCOCC3)c2cc1OC,24.1 µM (active)
10,COc1cc2c(NC3CCN(C(C)C)CC3)nc(N3CCCN(C)CC3)nc2cc1OCCOCCN1CCCC1,27.1 µM (active)
11,Nc1ncnc2c1[nH]c(=O)n2C1OC(CO)C(O)C1O (stereo not given),inactive
12,COc1cc2c(NC3CCN(C)CC3)nc(N3CCCN(C)CC3)nc2cc1OCCOCCN1CCCC1,27.1 µM (active)
13,COc1cc2nc(N3CCCN(C)CC3)nc(N(C)C)c2cc1OC,inactive
14,Nc1nc(Cl)nc2c1ncn2[C@@H]1O[C@H](CO)[C@H](O)[C@H]1O,inactive
15,COc1cc2c(NC3CCN(C(C)C)CC3)nc(N3CCCCCC3)nc2cc1OCCCN1CCCC1,21.5 µM (active)
